In paper PMC5540273 (PLoS ONE, 2017):

What follows are molecules tested on MAP4K3. Conditions: concentration: 1 μM,replicates: in singlicate; n = 1.
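Also: KINOMEscan kinase panel screen.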

| SMILES | %Inh [%] |
| --- | --- |
| Cl.Cl.Nc1nc(-c2ccc3c(N)n[nH]c3c2)cc(N2CCCC(NC(=O)c3ccccc3)C2)n1 (stereo not shown) [GSK2286775] | 0 |
| CC(C)Nc1cc(-c2ccc3c(N)n[nH]c3c2)nc(N)n1 [GSK2221681] | 0 |
| COc1ccc(C[C@@H](CN)NC(=O)c2cc(Br)c(-c3ccnc4[nH]ccc34)s2)cc1.Cl.Cl [GSK1389063] | 39 |
| C[C@H]1Oc2cc(cnc2N)-c2c(nn(C)c2C#N)CN(C)C(=O)c2ccc(F)cc21 | 5 |
| Cc1ccc2c(-c3ccncc3)c(-c3ccc(F)cc3)nn2c1.Cl [GW461484] | 0 |
| C=CC(=O)Nc1cc2c(Nc3ccc(F)c(Cl)c3)ncnc2cc1OCCCN1CCOCC1 [GW781483] | 0 |
| CNC(=O)c1ccccc1Sc1ccc2c(/C=C/c3ccccn3)n[nH]c2c1 | 28 |
| CCN(CC)CCOc1ccc(Nc2ncc3cc(-c4c(Cl)cccc4Cl)c(=O)n(C)c3n2)cc1 [SB-601273] | 99.5 |
| CN(C)CCOc1ccc(-c2cc(-c3c[nH]nc3-c3ccccn3)ccn2)cc1 [GW835314] | 3 |
| Cl.Oc1cc(-c2nc(-c3ccccc3)[nH]c2-c2ccncc2)ccc1Cl [SB-386023] | 0 |
| CC(C)N1C(=O)Cc2cc(Nc3ncc(C(F)(F)F)c(NCc4cccc(S(C)(=O)=O)c4)n3)ccc21 | 0 |
| O=C(NCCNc1ccnc(NCc2ccc(F)cc2)n1)c1cc2ccccc2s1 [GSK1379944] | 0 |
| CCn1c(-c2nonc2N)nc2c(C#CC(C)(C)O)nc(OCCN)cc21.Cl.Cl [GSK902056] | 0 |
| NC(=O)c1cc(-c2ccccc2)cc2c(C3CCNCC3)c[nH]c12 [GSK301362] | 48 |
| CCN(CC)CCCCNc1ncc2cc(-c3c(Cl)cccc3Cl)c(NC(=O)NC(C)(C)C)nc2n1 | 74 |
| Nc1nc(Nc2ccccc2)cc(-c2ccc3c(N)n[nH]c3c2)n1 [GSK2225749] | 0 |
| Cc1occc1-c1nc(N)c(OC[C@@H](N)Cc2c[nH]c3ccccc23)cc1-c1cc2c(C)n[nH]c2cn1 [GSK1660450] | 99.4 |
| Cl.Cl.NC[C@H](CC1CCCCC1)NC(=O)c1cc(Br)c(-c2ccnc3[nH]ccc23)s1 [GSK1581427] | 26 |
| Cc1n[nH]c2ccc(-c3cc(OC[C@@H](N)Cc4ccccc4)cnc3-c3ccoc3)cc12.O=C(O)C(F)(F)F.O=C(O)C(F)(F)F [GSK507358] | 77 |
| C[C@@H]1CCN(C(=O)CC#N)C[C@@H]1N(C)c1ncnc2[nH]ccc12 | 4 |
| O=C(NCCCN1CCOC1=O)c1cnc(NCc2cc(Cl)ccc2Cl)nc1NC1CCCC1 | 37 |
| Cc1cc(C(=O)Nc2ccc(Oc3ccc4nc(NC(=O)C5CC5)cn4n3)cc2)nn1-c1ccccc1 | 2 |
| Cc1ccc(-n2nc(C(C)(C)C)cc2NC(=O)Nc2ccc(OCCN3CCOCC3)c3ccccc23)cc1 [GW839464] | 0 |
| Cc1cc2cn[nH]c2cc1-c1cccc2c(N)c(C(N)=O)nnc12 | 74 |
| Cl.Cl.NC[C@H](Cc1ccc(C(F)(F)F)cc1)NC(=O)c1cc(Br)c(-c2ccnc3[nH]ccc23)s1 [GSK1487252] | 14 |
| CN(C)CC(O)COc1ccc(Nc2nccc(-c3cnn4nc(N5CCOCC5)ccc34)n2)cc1 (stereo not shown) [GW767488] | 0 |

These molecules were tested on MAP4K4. Conditions: concentration: 1 μM,replicates: in singlicate; n = 1.

| SMILES | %Inh [%] |
| --- | --- |
| Cl.Cl.Nc1nc(-c2ccc3c(N)n[nH]c3c2)cc(N2CCCC(NC(=O)c3ccccc3)C2)n1 (stereo not shown) [GSK2286775] | 0 |
| CC(C)Nc1cc(-c2ccc3c(N)n[nH]c3c2)nc(N)n1 [GSK2221681] | 7 |
| COc1ccc(C[C@@H](CN)NC(=O)c2cc(Br)c(-c3ccnc4[nH]ccc34)s2)cc1.Cl.Cl [GSK1389063] | 51 |
| C[C@H]1Oc2cc(cnc2N)-c2c(nn(C)c2C#N)CN(C)C(=O)c2ccc(F)cc21 | 9 |
| Cc1ccc2c(-c3ccncc3)c(-c3ccc(F)cc3)nn2c1.Cl [GW461484] | 48 |
| C=CC(=O)Nc1cc2c(Nc3ccc(F)c(Cl)c3)ncnc2cc1OCCCN1CCOCC1 [GW781483] | 3 |
| CNC(=O)c1ccccc1Sc1ccc2c(/C=C/c3ccccn3)n[nH]c2c1 | 20 |
| C[C@@H](Oc1cc(-c2cnn(C3CCNCC3)c2)cnc1N)c1c(Cl)ccc(F)c1Cl | 0 |
| CN(C)CCOc1ccc(-c2cc(-c3c[nH]nc3-c3ccccn3)ccn2)cc1 [GW835314] | 80 |
| Cl.Oc1cc(-c2nc(-c3ccccc3)[nH]c2-c2ccncc2)ccc1Cl [SB-386023] | 19 |
| CC(C)N1C(=O)Cc2cc(Nc3ncc(C(F)(F)F)c(NCc4cccc(S(C)(=O)=O)c4)n3)ccc21 | 24 |
| O=C(NCCNc1ccnc(NCc2ccc(F)cc2)n1)c1cc2ccccc2s1 [GSK1379944] | 2 |
| CCn1c(-c2nonc2N)nc2c(C#CC(C)(C)O)nc(OCCN)cc21.Cl.Cl [GSK902056] | 0 |
| NC(=O)c1cc(-c2ccccc2)cc2c(C3CCNCC3)c[nH]c12 [GSK301362] | 22 |
| CCN(CC)CCCCNc1ncc2cc(-c3c(Cl)cccc3Cl)c(NC(=O)NC(C)(C)C)nc2n1 | 0 |
| Nc1nc(Nc2ccccc2)cc(-c2ccc3c(N)n[nH]c3c2)n1 [GSK2225749] | 28 |
| Cc1occc1-c1nc(N)c(OC[C@@H](N)Cc2c[nH]c3ccccc23)cc1-c1cc2c(C)n[nH]c2cn1 [GSK1660450] | 99.3 |
| Cl.Cl.NC[C@H](CC1CCCCC1)NC(=O)c1cc(Br)c(-c2ccnc3[nH]ccc23)s1 [GSK1581427] | 18 |
| Cc1n[nH]c2ccc(-c3cc(OC[C@@H](N)Cc4ccccc4)cnc3-c3ccoc3)cc12.O=C(O)C(F)(F)F.O=C(O)C(F)(F)F [GSK507358] | 98.1 |
| C[C@@H]1CCN(C(=O)CC#N)C[C@@H]1N(C)c1ncnc2[nH]ccc12 | 0 |
| O=C(NCCCN1CCOC1=O)c1cnc(NCc2cc(Cl)ccc2Cl)nc1NC1CCCC1 | 15 |
| Cc1cc(C(=O)Nc2ccc(Oc3ccc4nc(NC(=O)C5CC5)cn4n3)cc2)nn1-c1ccccc1 | 0 |
| Cc1ccc(-n2nc(C(C)(C)C)cc2NC(=O)Nc2ccc(OCCN3CCOCC3)c3ccccc23)cc1 [GW839464] | 90.2 |
| Cc1cc2cn[nH]c2cc1-c1cccc2c(N)c(C(N)=O)nnc12 | 34 |
| Cl.Cl.NC[C@H](Cc1ccc(C(F)(F)F)cc1)NC(=O)c1cc(Br)c(-c2ccnc3[nH]ccc23)s1 [GSK1487252] | 11 |
| CN(C)CC(O)COc1ccc(Nc2nccc(-c3cnn4nc(N5CCOCC5)ccc34)n2)cc1 (stereo not shown) [GW767488] | 14 |
